Most compounds without a hit are left out; they make up all but 2.7% or so of the library.
SENP6 inh: SENP6 protease inhibitors, primary screen, biochemical, luminescence, uHTS. inhibition, % at 10 µM. actives 1.8% (n = 330,000). Recombinant SENP6 catalytic domain, aminoluciferin luminescence. Sentrin-specific protease 6 (Homo sapiens), Q9GZR1;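 active = inhibition above about 50% at the single tested dose, limit read from the data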;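 also: plate controls were DMSO wells with enzyme for no effect and DMSO wells lacking enzyme for full effect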
Target sequence (Q9GZR1 628-1112 limits assumed): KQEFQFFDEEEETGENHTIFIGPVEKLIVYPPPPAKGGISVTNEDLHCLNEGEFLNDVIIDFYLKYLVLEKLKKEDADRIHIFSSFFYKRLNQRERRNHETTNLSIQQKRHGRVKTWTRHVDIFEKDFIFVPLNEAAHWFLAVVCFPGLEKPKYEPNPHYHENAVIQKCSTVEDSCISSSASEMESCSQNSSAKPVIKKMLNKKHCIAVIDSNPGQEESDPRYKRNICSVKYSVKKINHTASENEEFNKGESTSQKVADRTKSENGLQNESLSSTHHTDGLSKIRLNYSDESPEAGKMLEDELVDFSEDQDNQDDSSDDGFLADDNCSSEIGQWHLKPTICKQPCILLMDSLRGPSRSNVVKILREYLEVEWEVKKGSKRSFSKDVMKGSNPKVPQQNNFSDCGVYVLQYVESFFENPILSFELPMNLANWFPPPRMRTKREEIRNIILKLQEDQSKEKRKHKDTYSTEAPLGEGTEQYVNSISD
SENP8 block-1: human SENP8 protease inhibitors, primary screen, biochemical, fluorescence, Nedd8 protein substrate, uHTS | inhibition, % at 20 µM | AID 602440, 2012 | actives 0.64% (n = 360,000) | Sentrin-specific protease 8 (Homo sapiens), Q96LD8 | recombinant SENP8; in the data active = inhibition mostly above about 40%, no sharp cut-off; inactive = mostly below about 27%
Target sequence (Q96LD8 whole entry, looked up): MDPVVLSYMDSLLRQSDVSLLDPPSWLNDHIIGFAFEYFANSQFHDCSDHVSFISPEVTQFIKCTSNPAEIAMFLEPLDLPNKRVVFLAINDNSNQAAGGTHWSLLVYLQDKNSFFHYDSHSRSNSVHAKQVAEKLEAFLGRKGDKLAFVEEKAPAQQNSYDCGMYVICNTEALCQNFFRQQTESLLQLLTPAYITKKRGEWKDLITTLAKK
SENP8 block-2: SENP8 protease inhibitors, primary screen, biochemical, luminescence; Sentrin-specific protease 8 (Homo sapiens), Q96LD8; purified SENP8, Z-RLRGG-aminoluciferin cleavage; inhibition, % at 10 µM; actives 1.2% (n = 330,000); AID 2540, 2010; in the data active = inhibition above about 50%
HSP90 inh: HSP90 inhibitors, primary screen, cell lysate, luminescence. Rabbit reticulocyte lysate, luciferase refolding luminescence, 3 h. actives 0.91% (n = 290,000). AID 1789, 2009. inhibition, % at 5.6 µM. Heat shock protein HSP 90 (rabbit reticulocyte lysate; luciferase refolding);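 active = inhibition above the screen-wide mean plus 3 SD, computed separately per campaign, cut at about 16% in these data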;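 also: 0% = DMSO wells and 100% = 60 µM geldanamycin wells; inhibitors lower the luminescence because luciferase stays unfolded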
SENP7 block: SENP7 protease inhibitors, primary screen, biochemical, luminescence, uHTS; Sentrin-specific protease 7 (Homo sapiens), Q9BQF6; recombinant SENP7, Z-RLRGG-aminoluciferin luminescence, 40 min; inhibition, % at 5 µM; actives 1.5% (n = 330,000);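 active = inhibition above about 50% at the single test dose, limit read from the data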;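 also: plate controls were DMSO with enzyme for no effect and no enzyme buffer wells for full effect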
SENP8 conf: SENP8 protease inhibitors, retest, confirmation, biochemical, luminescence, single concentration | shares compounds with SENP7 block | actives 40% (n = 6,200) | inhibition, % at 12.5 µM | Recombinant SENP8, Z-RLRGG-aminoluciferin luminescence, 60 min;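 active = mean inhibition across replicates above about 50%, limit read from the data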
SENP6 confirm: SENP6 protease inhibitors, confirmation, biochemical, luminescence, single concentration; inhibition, % at 12.5 µM; recombinant SENP6, Z-RLRGG-aminoluciferin luminescence; actives 58% (n = 6,200); AID 488915, 2010; shares compounds with SENP7 block
SENP7 confirm: SENP7 protease inhibitors, retest, confirmation, biochemical, luminescence, single concentration | actives 69% (n = 6,200) | recombinant SENP7, Z-RLRGG-aminoluciferin luminescence, 40 min | shares compounds with SENP7 block | inhibition, % at 12.5 µM | AID 488917, 2010
Casp3 select: caspase-3 protease inhibitors, confirmation, selectivity assay for SENP inhibitor project, biochemical, single concentration; shares compounds with SENP7 block; purified caspase-3, Z-DEVD-aminoluciferin luminescence, 60 min; inhibition, % at 12.5 µM; actives 60% (n = 6,200); AID 488918, 2010;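 active = mean inhibition above about 50%, limit read from the data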;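 also: plate controls were enzyme with DMSO for no effect and wells without caspase-3 for full effect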
Luc interf: luminescence interference (SENP counter-screen) | shares compounds with SENP7 block | actives 39% (n = 6,200) | Pre-incubated SENP8/Z-RLRGG-aminoluciferin, luciferase luminescence interference | inhibition, % at 12.5 µM;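 active = mean inhibition above about 50% when retested at one dose, limit read from the data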;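 also: plate controls were DMSO wells with completed reaction for no effect and substrate without enzyme for full effect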
Active calls of the source: *; x = not tested or not shown.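 The calls were made as follows, unless noted: active = mean inhibition above about 50% in the one-dose retest (limit read from the data); inactive = the rest.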

SMILES	SENP6 inh	SENP8 block-1	SENP8 block-2	HSP90 inh	SENP7 block	SENP8 conf	SENP6 confirm	SENP7 confirm	Casp3 select	Luc interf
Clc1ccccc1-c1nnc(-c2cccs2)o1	80.5*	-139.5	72.3*	0.1	79.9*	74.8*	74.4*	92.5*	78.7*	54.9*
c1ccc(Nc2nnc(-c3cccnc3)s2)cc1	80.4*	-308.0	72.4*	14.7	86.9*	8.8	14.3	12.8	26.7	28.6
C(=C\c1ccco1)/c1nc2ccccc2[nH]1	-10.6	-347.7	10.3	2.1	-0.7	x	x	x	x	x
O=C(COC(=O)c1ccc([N+](=O)[O-])s1)Nc1ccc(Cl)cn1	64.5*	8.2	13.6	0.9	18.8	18.3	46.7	0.0	-0.2	-1.0
c1ccc(CNc2ccc3ccccc3n2)nc1	87.5*	-163.5	86.4*	9.3	-14.0	88.0*	88.6*	99.2*	92.5*	91.3*
O=C(Nc1ccc(F)c(Cl)c1)c1cccnc1	24.1	6.4	-2.7	1.4	5.6	x	x	x	x	x
O=Nc1[nH]c(=O)c(/C=C(\O)c2ccccc2)nc1NO	56.1*	26.3	44.1	5.5	58.0*	68.5*	63.8*	85.9*	93.2*	70.1*
COC(=O)c1ccc(C(=O)Nc2ccc3c(c2)C(=O)NC3=O)cc1	6.4	-244.8	0.0	2.6	6.1	x	x	x	x	x
CCOC(=O)c1ccc(NC(=O)c2cc3ccccc3o2)cc1	60.4*	-9.9	45.0	-5.0	51.6*	32.4	53.0*	59.5*	42.6	42.1
CN(C)C(=S)Nc1ccc(S(=O)(=O)N2CCCCC2)cc1	-15.6	-2.7	6.6	4.5	-1.5	x	x	x	x	x
c1ccc(-c2nnc3sc(-c4ccncc4)nn23)cc1	4.1	-2.6	4.7	-0.5	0.3	x	x	x	x	x
COc1ccc(NC(=O)CSc2ncn(-c3ccccc3)n2)cc1Cl	93.3*	12.8	5.2	0.2	7.8	12.6	8.9	3.8	0.1	1.1
COc1cc(NC(=O)NS(=O)(=O)c2ccc(C)cc2)cc(OC)c1	-6.3	0.1	-5.7	1.2	3.2	x	x	x	x	x
O=C(/C=C/Nc1ccc(F)cc1)c1cccs1	93.3*	-220.9	89.2*	-1.9	92.0*	88.7*	98.0*	102.2*	95.5*	66.7*
COc1ccc(C(=O)/C=C/c2ccccc2)c(OC)c1	47.0	32.9	42.2	0.5	37.7	x	x	x	x	x
O=[N+]([O-])c1cccc(-c2nc(-c3ccncc3)no2)c1	5.6	24.2	-15.4	-1.7	9.3	x	x	x	x	x
Cc1cc(NC(=O)c2ccc3c(c2)OCO3)ccc1NC(=O)c1ccccc1	85.1*	7.0	61.1*	-0.8	91.9*	-24.7	32.5	29.5	6.9	-3.0
O=C(COC(=O)c1cccs1)c1ccccc1	89.6*	27.5	78.5*	0.6	82.7*	78.1*	80.5*	95.9*	89.1*	84.1*
COc1ccc(OC(=O)Nc2ccccc2)cc1	81.9*	9.5	83.1*	-4.0	-8.1	1.9	87.6*	99.7*	91.6*	85.5*
CN(C)c1ccc(N=Nc2cccc3ccoc23)cc1	86.3*	24.0	83.8*	0.5	90.5*	77.0*	76.7*	94.0*	48.0	28.3
O=C(NN1C(=O)C2C3c4ccccc4C(c4ccccc43)C2C1=O)c1ccccc1 (configuration not stated)	-6.8	9.1	-1.7	2.4	0.9	x	x	x	x	x
C/C(=N/OC(=O)c1ccccc1)c1oc(C)nc1C	61.8*	20.2	48.4	-1.6	78.3*	66.9*	67.0*	89.9*	86.9*	52.1*
COc1cccc(-c2nnc(-c3ccc(C)o3)o2)c1	17.6	-299.3	38.9	8.3	56.5*	62.5*	64.5*	89.1*	82.3*	74.0*
O=C(O)c1ccc(N/N=C/c2ccc(-c3ccccc3)cc2)cc1	x	-340.3	x	5.3	x	x	x	x	x	x
Nc1ccc(-c2nc3ccc(N)cc3o2)cc1	67.9*	-422.8	47.0	15.0	61.1*	37.7	45.0	82.3*	78.8*	61.9*
SMILES	SENP6 inh	SENP8 block-1	SENP8 block-2	HSP90 inh	SENP7 block	SENP8 conf	SENP6 confirm	SENP7 confirm	Casp3 select	Luc interf
O=C(Nc1ccc(NC(=O)c2ccco2)c(Cl)c1)c1ccc2c(c1)OCCO2	3.9	-3.8	-18.6	-0.7	9.6	x	x	x	x	x
CN(C)CCn1c(=O)n(Cc2ccccc2)c(=O)c2c3c(sc21)CCCCC3	-3.4	2.8	4.2	1.6	2.3	x	x	x	x	x
CCC(C)[C@H](NC(=O)N1CC(=O)Nc2ccccc21)C(=O)N[C@H](Cc1c[nH]c2ccccc12)C(=O)O (some centres not stated)	-1.6	16.2	-5.3	1.4	1.9	x	x	x	x	x
Cc1ccc(C)c(NC(=S)Nc2cccc3cnccc23)c1	78.5*	-95.4	76.5*	3.9	53.6*	11.8	17.0	2.5	3.2	-1.7
CC1C2CC(C(CN(C)C)/C2=N/O)C1(C)C (configuration not stated)	-7.1	20.7	8.4	-0.5	1.5	x	x	x	x	x
Cc1ccc(CCNS(=O)(=O)c2cc3c(cc2C)n(C)c(=O)c(=O)n3C)cc1	-5.0	-286.3	9.9	2.6	-1.2	x	x	x	x	x
Cc1ccc(C(=O)Nc2scc(-c3ccccc3)c2C(=O)O)o1	49.9	-253.1	66.5*	-2.4	57.1*	85.5*	85.0*	96.1*	92.2*	81.7*
O=C(c1cccc(Br)c1)c1coc2ccc(O)cc12	86.4*	17.5	84.2*	x	72.2*	56.5*	73.3*	94.8*	50.6*	23.7
Cc1ncoc1C(=O)Nc1ccc2c(c1)OCCO2	64.3*	2.7	59.8*	7.2	77.0*	70.4*	66.0*	89.3*	91.4*	72.5*

Compound activity: PubChem, several laboratories
